Compound activity deposited in PubChem BioAssay by several laboratories.
A1 inh: inhibitors of the anti-apoptotic protein A1, read as caspase activation. AID 2462. caspase activation, % (test concentration not listed). 330,000 tested, 0.066% active. MEF A1-2A-BIM cells, Caspase-Glo 3/7 luminescence, 3 h; percent of clofoctol response, vehicle zero;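 active = over half of replicate activation scores above 10%, or exactly half above 10 with the replicate mean above 10; inconclusive = replicate mean below 10 yet half the replicates above 10; inactive = over half of replicates below 10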
Mdm2-MdmX inh: disrupts the human Mdm2-MdmX interaction; SaOS-2 split-luciferase Mdm2/MdmX complementation, luminescence; inhibition, % at 8 µM; 330,000 tested, 3% active;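 active = inhibition of at least 50% at 8 µM in the primary screen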
Target sequence (O15151 whole entry, looked up): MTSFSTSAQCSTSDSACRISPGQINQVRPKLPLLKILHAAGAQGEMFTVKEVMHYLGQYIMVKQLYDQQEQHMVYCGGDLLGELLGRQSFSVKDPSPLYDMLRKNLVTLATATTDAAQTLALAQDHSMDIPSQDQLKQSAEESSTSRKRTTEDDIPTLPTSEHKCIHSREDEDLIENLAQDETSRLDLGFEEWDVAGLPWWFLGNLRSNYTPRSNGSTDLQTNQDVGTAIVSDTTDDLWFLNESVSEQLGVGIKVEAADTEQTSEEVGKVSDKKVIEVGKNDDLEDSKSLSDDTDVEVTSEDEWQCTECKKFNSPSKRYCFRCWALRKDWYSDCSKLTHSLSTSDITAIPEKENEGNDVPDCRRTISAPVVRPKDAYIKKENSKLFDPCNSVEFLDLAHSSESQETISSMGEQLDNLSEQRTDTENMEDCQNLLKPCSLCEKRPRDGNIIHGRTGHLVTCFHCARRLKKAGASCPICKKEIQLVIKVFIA
Target sequence (Q00987 whole entry, looked up): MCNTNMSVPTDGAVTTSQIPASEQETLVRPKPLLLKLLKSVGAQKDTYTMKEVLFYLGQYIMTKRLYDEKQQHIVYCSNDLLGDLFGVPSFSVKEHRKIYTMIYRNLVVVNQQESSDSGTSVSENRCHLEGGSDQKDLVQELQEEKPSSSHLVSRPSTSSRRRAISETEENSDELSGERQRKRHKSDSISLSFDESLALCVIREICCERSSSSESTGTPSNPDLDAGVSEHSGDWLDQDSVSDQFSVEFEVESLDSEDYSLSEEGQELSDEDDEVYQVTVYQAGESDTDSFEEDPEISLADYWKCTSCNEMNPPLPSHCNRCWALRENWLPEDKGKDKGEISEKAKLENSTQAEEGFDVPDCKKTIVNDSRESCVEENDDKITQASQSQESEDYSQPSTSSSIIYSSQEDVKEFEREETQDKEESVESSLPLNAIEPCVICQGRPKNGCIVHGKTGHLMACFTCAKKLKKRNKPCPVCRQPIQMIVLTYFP
aSyn 5UTR inh: MLPCN primary screen, SNCA 5' untranslated region | alpha-synuclein 5'UTR reporter, inhibitor activity | inhibition, % (tested at 7.5 µM) | 300,000 tested, 0.82% active; in the data active = inhibition above about 60%; inconclusive = no clear call, values can overlap the other calls;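 also: H4 neuroglioblastoma cells stably carrying SNCA 5'UTR luciferase fusion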
CSC inhib: blocks cancer stem cells; cancer stem cell-like cells viability, luminescence; inhibition, % at 7.5 µM; 300,000 tested, 1.1% active; AID 2717; in the data active = inhibition above about 75%; inconclusive = no clear call, values can overlap the other calls; tested in HMLE shEcad cells
Beta cell apopt: blocks beta cell apoptosis. AID 435005. INS-1E cytokine-induced death, ATP luminescence, 48 h; percent of positive-control rescue, neutral wells zero. protection from apoptosis, % (concentration not given with the values). 300,000 tested, 0.8% active;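 active = Every replicate reaches about 75%, or at least half do and their mean reaches it too, limit read from the data; inconclusive = At least half of replicates reach the limit but their mean does not; inactive = Under half of replicates reach the limit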;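 also: higher means more ATP so stronger rescue from cytokine killing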
Mdm2 MdmX conf: human Mdm2/MdmX binding inhibition, confirmed. inhibition, % at 8 µM. 10,000 tested, 55% active. luminescent assay. shares compounds with Mdm2-MdmX inh; in the data active = inhibition above about 40%
Full FLuc ctr: counter-screen for Mdm2/MdmX inhibitors: full-length luciferase | shares compounds with Mdm2-MdmX inh | SaOS-2 full-length luciferase counterscreen, luminescence | inhibition, % at 8 µM | 6,200 tested, 77% active;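 active = mean inhibition at 8 µM reaching about 37%, which flags the compound as non-specific, limit read from the data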;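 also: p53-null SaOS-2 cells with luciferase driven by a doxycycline-inducible promoter; compound on cells about two nights before reading with doxycycline added after day one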
Of the large screens only hits and unclear results are named; the others gave an inactive call (follow-up assays come after a bar, where shown). The list is not random: actives were taken first. Their share in the collection is about 4.1%.

O=[N+]([O-])c1ccc(Cl)c([N+](=O)[O-])c1	Mdm2-MdmX inh 87, CSC inhib 102 (no result: aSyn 5UTR inh) | Mdm2 MdmX conf inactive
O=C1NC(=O)C(=Cc2cn(CCOc3ccc4c(c3)OCO4)c3ccccc23)C(=O)N1	Mdm2-MdmX inh 59 | Mdm2 MdmX conf inactive
Cc1nc2c(=O)n(C)c(=O)nc-2n(C)n1	Mdm2-MdmX inh 74, aSyn 5UTR inh 115, Beta cell apopt 106 | Mdm2 MdmX conf 58 | Full FLuc ctr inactive
CC(C)c1oc(=O)cc2c1[C@@H](O)[C@H]1OC(=O)[C@@]3(C)CC[C@@H](O)[C@@]2(C)C13 (stereo not given in full)	Mdm2-MdmX inh 63 | Mdm2 MdmX conf 61 | Full FLuc ctr 65
C[C@@H]1O[C@@H](O[C@H]2C[C@@H](O)[C@]3(CO)[C@@H]4C(CC[C@]3(O)C2)[C@@]2(O)CC[C@H](C3COC(=O)C3)[C@@]2(C)C[C@H]4O)[C@H](O)[C@H](O)[C@H]1O (stereo not given in full)	Mdm2-MdmX inh 68, CSC inhib 83 (no result: aSyn 5UTR inh) | Mdm2 MdmX conf 70 | Full FLuc ctr inactive
Cc1ccc(-n2c(/C=C/c3ccccn3)nc3ccccc3c2=O)cc1	Mdm2-MdmX inh 59 (no result: A1 inh, CSC inhib, Beta cell apopt) | Mdm2 MdmX conf inactive
CC(C)CNC(=O)c1c(N)n(Cc2ccc3c(c2)OCO3)c2nc3ccccc3nc12	Mdm2-MdmX inh 61 | Mdm2 MdmX conf inactive
COc1cc(/C=C/c2nc3ccccc3c(=O)n2-c2ccc(O)cc2)ccc1O	Mdm2-MdmX inh 77 | Mdm2 MdmX conf 46 | Full FLuc ctr 95
NC(=O)c1cn(C2OC(CO)C(O)C2O)c2ncnc(N)c12 (stereo not given)	Mdm2-MdmX inh 100, aSyn 5UTR inh 106 (no result: Beta cell apopt) | Mdm2 MdmX conf 99 | Full FLuc ctr inactive
C=CCn1cc(C=C2C(=O)NC(=O)NC2=O)c2ccccc21	none
CCCOC(=O)c1ccc(-[n+]2c(-c3ccccc3)cc(-c3ccccc3)cc2-c2ccccc2)cc1	Mdm2-MdmX inh 89, Beta cell apopt 123 | Mdm2 MdmX conf 87 | Full FLuc ctr inactive
COCCNC(=O)N1[C@H]2CC[C@@H]1C(C(=O)OC)=C(c1ccc(OC)c(OC)c1)C2	none (no result: aSyn 5UTR inh)
CN(C)CCSCc1nnc2n1-c1ccc(Cl)cc1C(c1ccccc1Cl)=NC2	none
O=C(COc1ccc(Cl)cc1)N(c1ccccc1Cl)C1CN2CCC1CC2 (stereo not given)	none
C=C1C(=O)[C@@]23C[C@H]4[C@@H]5[C@@]6(C)CCC[C@@]57[C@@H]2[C@@H](O)[C@@H]1C[C@H]3[C@H]7N4C6	Mdm2-MdmX inh 100 | Mdm2 MdmX conf 90 | Full FLuc ctr 52
O=C(COc1ccc(Cl)cc1)N(c1ccc(Cl)cc1)C1CN2CCC1CC2 (stereo not given)	Mdm2-MdmX inh 51 | Mdm2 MdmX conf inactive | Full FLuc ctr 75
COC(=O)C1=C(c2cccc(OCc3ccccc3)c2)C[C@@H]2CC[C@H]1N2C(=O)NCCc1ccc(F)cc1	none (no result: aSyn 5UTR inh)
O=c1c2ccccc2nc(/C=C/c2ccccn2)n1-c1ccccc1	none
O=C1C2C3CCC(O3)C2C(=O)N1CCO (stereo not given)	none
O=c1c2ccccc2nc(-c2ccccc2)n1-c1ccccc1O	none
COc1ccc(Oc2cc(NC(=O)c3nn(C)cc3[N+](=O)[O-])cc([N+](=O)[O-])c2)cc1	A1 inh 13, Mdm2-MdmX inh 76 (no result: CSC inhib) | Mdm2 MdmX conf 96 | Full FLuc ctr 46
COC(=O)C1=C(c2cc3ccccc3s2)C[C@@H]2CC[C@H]1N2C(=O)N1CCCCC1	Mdm2-MdmX inh 52 | Mdm2 MdmX conf 57 | Full FLuc ctr 40
CCc1ccc(N2C(=O)NC(=O)C(CCc3ccncc3)(CCc3ccncc3)C2=O)cc1	none
C=Cn1ccnc1P(=S)(c1nccn1C=C)C1CCCCC1	none
C=CCn1c(O)c(C(CC)=NCC2CCCO2)c(=O)[nH]c1=O (stereo not given)	none
O=[N+]([O-])c1ccc(O)c([N+](=O)[O-])c1	none
COc1cc(OC)c(OC)cc1CNCCc1ccc2c(c1)OCO2	none (no result: Beta cell apopt)
CN(C)c1ccc2c(c1)N=C(c1ccco1)OP2(=S)N1CCOCC1 (stereo not given)	none
Brc1ccc(-[n+]2c(-c3ccccc3)cc(-c3ccccc3)cc2-c2ccccc2)cc1	Mdm2-MdmX inh 87, Beta cell apopt 129 | Mdm2 MdmX conf 74 | Full FLuc ctr inactive
COc1ccc(-n2c(/C=C/c3ccc(O)c(O)c3)nc3ccccc3c2=O)cc1	none
COC(=O)C1=C(c2ccc3ccccc3c2)C[C@@H]2CC[C@H]1N2C(=O)NC1CC1	none (no result: aSyn 5UTR inh)
CCNC(=O)[C@H]1O[C@@H](n2cnc3c(N)ncnc32)[C@H](O)[C@@H]1O	none
CC(Cc1ccccc1)NC(=O)Cc1ccc([N+](=O)[O-])cc1 (stereo not given)	none
COc1ccccc1-n1c(-c2ccccc2)nc2ccccc2c1=O	none (no result: A1 inh, CSC inhib, Beta cell apopt)
O=C1NC(=O)C(CCc2ccncc2)(Cc2cccc(Cl)c2Cl)C(=O)N1c1ccc(Br)cc1 (stereo not given)	Mdm2-MdmX inh 58, aSyn 5UTR inh inconclusive | Mdm2 MdmX conf 54 | Full FLuc ctr 43
O=c1c2ccccc2nc(/C=C/c2ccccc2O)n1-c1ccccc1O	Mdm2-MdmX inh 82 | Mdm2 MdmX conf 56 | Full FLuc ctr 63
CC(C)c1ccccc1OCC(=O)N1CCCN(C)CC1	none
O=C1/C(=C/c2cc3c(cc2Cl)OCO3)N2CCC1CC2	none
Clc1ccc(OCC#CCN2CCCCCC2)cc1	none
[O-]c1ccccc1-[n+]1c(-c2ccccc2)cc(-c2ccccc2)cc1-c1ccccc1	Mdm2-MdmX inh 90, aSyn 5UTR inh inconclusive, Beta cell apopt 95 | Mdm2 MdmX conf 71 | Full FLuc ctr inactive
CC(C)(C)C(=O)O[C@H]1CC[C@@]2(C)C(=CC(=O)C3C2CC[C@]2(C)C(=O)[C@@H](F)CC32)C1 (stereo not given in full)	none (no result: aSyn 5UTR inh)
C[C@H]1CC[C@@H]2[C@@H](C)[C@H]3[C@H](C[C@H]4[C@@H]5CC=C6C[C@@H](O[C@@H]7O[C@H](CO)[C@H](O)[C@H](O[C@@H]8O[C@H](CO)[C@@H](O)[C@H](O)[C@H]8O)[C@H]7O[C@@H]7O[C@@H](C)[C@H](O)[C@@H](O)[C@H]7O)CC[C@]6(C)[C@H]5CC[C@]34C)N2C1	Mdm2-MdmX inh 60 | Mdm2 MdmX conf inactive
Cc1ccccc1-[n+]1c(-c2ccccc2)cc(-c2ccccc2)cc1-c1ccccc1	Mdm2-MdmX inh 88, Beta cell apopt 100 | Mdm2 MdmX conf 88 | Full FLuc ctr inactive
CN1/C(=C\C=C\C2=[N+](C)c3ccc4ccccc4c3C2(C)C)C(C)(C)c2ccccc21	Mdm2-MdmX inh 100, CSC inhib 115, Beta cell apopt 100 (no result: aSyn 5UTR inh) | Mdm2 MdmX conf 100 | Full FLuc ctr inactive
